# Results from the supplement of paper PMC8007513.
# Where a name gives a salt, the structure may show the parent alone. ± gives the standard error. The whole screen tested about 1,300 compounds, of which about 130 (10%) showed an effect of 50% or more. What follows is part of a selection rich in strong results, with near analogues and random picks from the rest.
# Test system: Trichoderma virens ATCC 9645
# Assay: growth yield (OD600) with compound + IPBC relative to untreated control; higher = less growth inhibition
# Details: compound concentration: 100 uM, IPBC concentration: 200 ng/ml
# How it was run: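 Trichoderma virens ATCC 9645 spores from 7-day potato dextrose agar plates were suspended in potato dextrose broth at 15,000 spores ml^−1. Aliquots of 100 μl with library compounds at 100 μM final, with or without a co-applied biocide at 200 ng ml^−1, were grown in 96-well plates at 30 °C. OD600 was read at 40 h and 72 h on a BioTek EL800. Growth is expressed relative to the control without either agent, as means of duplicate screens.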
SMILES,growth yield (40 h),growth yield (72 h)
CNCCC(Oc1ccc(C(F)(F)F)cc1)c1ccccc1 (stereo not drawn) [Fluoxetine hydrochloride] + CCCCNC(=O)OCC#CI [3-iodo-2-propynyl butylcarbamate (IPBC)],71.8 ± 4.8%,96.9 ± 2.9%
Cc1ccnc(NS(=O)(=O)c2ccc(N)cc2)n1 [Sulfamerazine] + CCCCNC(=O)OCC#CI [3-iodo-2-propynyl butylcarbamate (IPBC)],88.2 ± 6.2%,90.9 ± 4.7%
CC(=O)NC1CCSC1=O (racemic) [N-Acetyl-DL-homocysteine Thiolactone] + CCCCNC(=O)OCC#CI [3-iodo-2-propynyl butylcarbamate (IPBC)],95.8 ± 7.8%,96.3 ± 7.8%
CC(C(=O)O)c1ccc(-c2ccccc2)c(F)c1 (stereo not drawn) [Flurbiprofen] + CCCCNC(=O)OCC#CI [3-iodo-2-propynyl butylcarbamate (IPBC)],43.4 ± 3.3%,76.9 ± 2%
CN[C@@H]1[C@H](O)[C@H](NC)[C@H]2O[C@@]3(O)C(=O)C[C@@H](C)O[C@H]3O[C@@H]2[C@H]1O [Spectinomycin dihydrochloride] + CCCCNC(=O)OCC#CI [3-iodo-2-propynyl butylcarbamate (IPBC)],104 ± 13%,103 ± 8%
CN(C)CCCO[C@@H]1[C@H]2OC(C)(C)O[C@H]2O[C@@H]1[C@H](O)CO [Amiprilose hydrochloride] + CCCCNC(=O)OCC#CI [3-iodo-2-propynyl butylcarbamate (IPBC)],89.4 ± 4.9%,93.3 ± 4.6%
CC(C)(C)C(=O)OCOC(=O)[C@@H]1N2C(=O)[C@@H](/N=C/N3CCCCCC3)[C@H]2SC1(C)C [Pivmecillinam hydrochloride] + CCCCNC(=O)OCC#CI [3-iodo-2-propynyl butylcarbamate (IPBC)],57.8 ± 4.5%,77.2 ± 3.1%
CN1C(=O)CCS(=O)(=O)C1c1ccc(Cl)cc1 (stereo not drawn) [Chlormezanone] + CCCCNC(=O)OCC#CI [3-iodo-2-propynyl butylcarbamate (IPBC)],86.7 ± 3.2%,92.5 ± 1.7%
O=C(O)COCCN1CCN(C(c2ccccc2)c2ccc(Cl)cc2)CC1 (stereo not drawn) [Cetirizine dihydrochloride] + CCCCNC(=O)OCC#CI [3-iodo-2-propynyl butylcarbamate (IPBC)],88.5 ± 6.8%,93.8 ± 3.8%
CC(C)[C@H](N)C(=O)OCCOCn1cnc2c(=O)nc(N)[nH]c21 [Valacyclovir hydrochloride] + CCCCNC(=O)OCC#CI [3-iodo-2-propynyl butylcarbamate (IPBC)],86.7 ± 3.2%,96.4 ± 2.6%
C[C@H]1NC(=O)NC1=O [Methylhydantoin-5-(D)] + CCCCNC(=O)OCC#CI [3-iodo-2-propynyl butylcarbamate (IPBC)],97.4 ± 14%,95.4 ± 8.4%
C[C@]12CC[C@H]3C(=CCc4cc(O)ccc43)[C@@H]1CCC2=O [Equilin] + CCCCNC(=O)OCC#CI [3-iodo-2-propynyl butylcarbamate (IPBC)],82.4 ± 17%,86.8 ± 9%
O=C(Nc1ccc([N+](=O)[O-])cc1Cl)c1cc(Cl)ccc1O [Niclosamide] + CCCCNC(=O)OCC#CI [3-iodo-2-propynyl butylcarbamate (IPBC)],83.7 ± 2.4%,90.4 ± 2.5%
OCCOCCN1CCN(C(c2ccccc2)c2ccc(Cl)cc2)CC1 (stereo not drawn) [Hydroxyzine dihydrochloride] + CCCCNC(=O)OCC#CI [3-iodo-2-propynyl butylcarbamate (IPBC)],76.08 ± 0.16%,95.9 ± 2.5%
COC(=O)[C@H]1[C@H]2C[C@@H]3c4[nH]c5cc(OC)ccc5c4CCN3C[C@H]2C[C@@H](OC(=O)c2cc(OC)c(OC)c(OC)c2)[C@@H]1OC [Reserpine] + CCCCNC(=O)OCC#CI [3-iodo-2-propynyl butylcarbamate (IPBC)],102 ± 3.2%,104 ± 2%
C[C@@H]1C[C@@H]([C@H](O)CC2CC(=O)NC(=O)C2)C(=O)[C@@H](C)C1 [Cycloheximide] + CCCCNC(=O)OCC#CI [3-iodo-2-propynyl butylcarbamate (IPBC)],34.3 ± 2.9%,85.7 ± 3.2%
Cn1ccnc1S [Methimazole] + CCCCNC(=O)OCC#CI [3-iodo-2-propynyl butylcarbamate (IPBC)],120 ± 16%,111 ± 12%
CC(C(=O)O)c1cccc(C(=O)c2ccccc2)c1 (stereo not drawn) [Ketoprofen] + CCCCNC(=O)OCC#CI [3-iodo-2-propynyl butylcarbamate (IPBC)],74 ± 0.95%,86.4 ± 1.5%
CN1[C@@H]2C[C@@H](OC(=O)[C@H](CO)c3ccccc3)C[C@H]1[C@@H]1O[C@@H]12 [Scopolamine hydrochloride] + CCCCNC(=O)OCC#CI [3-iodo-2-propynyl butylcarbamate (IPBC)],94.4 ± 7.9%,94.1 ± 3.5%
CC(C(=O)O)c1cccc(Oc2ccccc2)c1 (stereo not drawn) [Fenoprofen calcium salt dihydrate] + CCCCNC(=O)OCC#CI [3-iodo-2-propynyl butylcarbamate (IPBC)],73.9 ± 12%,84 ± 9.1%

SMILES,growth yield (40 h),growth yield (72 h)
Nc1nc(F)nc2c1ncn2[C@@H]1O[C@H](CO)[C@@H](O)[C@@H]1O [Fludarabine] + CCCCNC(=O)OCC#CI [3-iodo-2-propynyl butylcarbamate (IPBC)],85.3 ± 2.4%,86.6 ± 1.1%
Nc1ncnc2c1ncn2[C@@H]1O[C@H](CO)[C@@H](O)[C@@H]1O [Vidarabine] + CCCCNC(=O)OCC#CI [3-iodo-2-propynyl butylcarbamate (IPBC)],121 ± 11%,109 ± 7.3%
CC(C)NC[C@H](O)COc1ccc(CC(N)=O)cc1 [(S)-(-)-Atenolol] + CCCCNC(=O)OCC#CI [3-iodo-2-propynyl butylcarbamate (IPBC)],82.8 ± 1.8%,88.2 ± 0.1%
C=CCN1CC[C@]23c4c5ccc(O)c4O[C@H]2C(=O)CC[C@@]3(O)[C@H]1C5 [Naloxone hydrochloride] + CCCCNC(=O)OCC#CI [3-iodo-2-propynyl butylcarbamate (IPBC)],98.2 ± 3.5%,101 ± 3.5%
Fc1ccc(C(c2ccc(F)cc2)N2CCN(C/C=C/c3ccccc3)CC2)cc1 [Flunarizine dihydrochloride] + CCCCNC(=O)OCC#CI [3-iodo-2-propynyl butylcarbamate (IPBC)],3.81 ± 0.32%,3.78 ± 0.42%
CCCNC(C)C(=O)Nc1ccccc1C (stereo not drawn) [Prilocaine hydrochloride] + CCCCNC(=O)OCC#CI [3-iodo-2-propynyl butylcarbamate (IPBC)],86.4%,95.54 ± 0.52%
CC1=C(C(=O)O)N2C(=O)[C@@H](NC(=O)[C@H](N)c3ccc(O)cc3)[C@H]2SC1 [Cefadroxil] + CCCCNC(=O)OCC#CI [3-iodo-2-propynyl butylcarbamate (IPBC)],81.5 ± 1.8%,88.5 ± 1.5%
Nc1nc(=S)c2ncn([C@@H]3O[C@H](CO)[C@@H](O)[C@H]3O)c2[nH]1 [Thioguanosine] + CCCCNC(=O)OCC#CI [3-iodo-2-propynyl butylcarbamate (IPBC)],46.1 ± 0.64%,88.3 ± 2.3%
COc1ccc(CN2CCN(C(c3ccc(F)cc3)c3ccc(F)cc3)CC2)c(OC)c1OC [Lomerizine hydrochloride] + CCCCNC(=O)OCC#CI [3-iodo-2-propynyl butylcarbamate (IPBC)],71.8 ± 5.7%,97.4 ± 4.9%
Cc1[nH]c(=O)c(C#N)cc1-c1ccncc1 [Milrinone] + CCCCNC(=O)OCC#CI [3-iodo-2-propynyl butylcarbamate (IPBC)],89.11 ± 0.48%,92.9 ± 1.9%
NC(CO)C(=O)NNCc1ccc(O)c(O)c1O (stereo not drawn) [Benserazide hydrochloride] + CCCCNC(=O)OCC#CI [3-iodo-2-propynyl butylcarbamate (IPBC)],63.9 ± 0.64%,75.2 ± 0.52%
C=CC[N@@+]12CC[C@@]34c5ccccc5N5/C=C6/[C@H]7C[C@H]8[C@@]9(CC[N@@+]8(CC=C)C/C7=C/CO)c7ccccc7N(/C=C(/[C@@H](C[C@@H]31)/C(=C\CO)C2)[C@H]54)[C@@H]69 [Alcuronium chloride] + CCCCNC(=O)OCC#CI [3-iodo-2-propynyl butylcarbamate (IPBC)],6.83 ± 0.16%,35.4 ± 3.4%
C(=C\c1ccccc1)/CN1CCN(C(c2ccccc2)c2ccccc2)CC1 [Cinnarizine] + CCCCNC(=O)OCC#CI [3-iodo-2-propynyl butylcarbamate (IPBC)],34.9 ± 5.1%,93.1 ± 4%
Nc1cc(-c2ccncc2)c[nH]c1=O [Amrinone] + CCCCNC(=O)OCC#CI [3-iodo-2-propynyl butylcarbamate (IPBC)],106%,41.3%
CCC(=O)O[C@]1(C(=O)CCl)[C@@H](C)C[C@H]2[C@@H]3CCC4=CC(=O)C=C[C@]4(C)[C@@]3(F)[C@@H](O)C[C@@]21C [Clobetasol propionate] + CCCCNC(=O)OCC#CI [3-iodo-2-propynyl butylcarbamate (IPBC)],109 ± 7.2%,106 ± 4.7%
CN1CCN(C(c2ccccc2)c2ccccc2)CC1 [Cyclizine hydrochloride] + CCCCNC(=O)OCC#CI [3-iodo-2-propynyl butylcarbamate (IPBC)],82.6 ± 1.3%,87.6 ± 2%
CCc1cc(C(N)=S)ccn1 [Ethionamide] + CCCCNC(=O)OCC#CI [3-iodo-2-propynyl butylcarbamate (IPBC)],82 ± 2.5%,90.61 ± 0.63%
Cc1cnc(C(=O)O)c[n+]1[O-] [Acipimox] + CCCCNC(=O)OCC#CI [3-iodo-2-propynyl butylcarbamate (IPBC)],85.3 ± 0.48%,90.72 ± 0.1%
CC(NCCC(c1ccccc1)c1ccccc1)c1ccccc1 (stereo not drawn) [Fendiline hydrochloride] + CCCCNC(=O)OCC#CI [3-iodo-2-propynyl butylcarbamate (IPBC)],70.37 ± 0.16%,93.7 ± 1.4%
